The results in this text go back to article PMC12136788.

Substitutions are numbered along the chain they refer to. Whole data set: some 24,000 sequences, median “enrichment r” near 0.99, cut for the highest 2% near 3.7. The sample holds the highest values, similar sequences and a random draw of the others, so the mix is not that of the screen.

Sequences and labels used below:
T1: UNK ZnF1-3 (human, UniProt Q9C0B0 31-174)
T1 sequence: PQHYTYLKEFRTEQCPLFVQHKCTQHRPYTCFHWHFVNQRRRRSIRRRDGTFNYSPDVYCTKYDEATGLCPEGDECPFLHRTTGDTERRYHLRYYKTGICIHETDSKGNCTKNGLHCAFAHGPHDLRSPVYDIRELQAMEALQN

B1: chr8:4269914:4269915:-_ENSMUSG00000002949_ENSMUST00000149827|mus_mus|motif|central (ssRNA)
RNA: GGGAGUUCUACAGUCCGACGAUCCUUCUUGGCCUCAUCUCGGAACUUUUUUAUACUUUCUUUCAUCUCUUUGUUUUUGGCGGAUUCUUGUUUGAUGUUAUCUAGCAAGCCUGACAAAAACCCUUUUCUGCUCCCAGAAGAAUACAACAGAGGAUUGAGCAUCA
B2: 19721883_19722003_1295_CDS_ENSMUSG00000050428_ENSMUST00000053109|mouse|control|control (ssRNA)
RNA: GGGAGUUCUACAGUCCGACGAUCAGGGCUCACUGUCAGGCACACAGUCUCUUCCUUCACGUUCUUGGUGCCAUCUUUGCCAAAGAAGAUGCACGCAUCCACUACACCUGUUACCACCACAUCUACAUGGAAUCCUGAUGCACCCAACAGAGGAUUGAGCAUCA
B3: chr18:56819859:56819860:+_ENSG00000166562_ENST00000588875|hu_mus|hu_hu_hu_mus_True|18_38 (ssRNA)
RNA: GGGAGUUCUACAGUCCGACGAUCAACCUUGAUUACUCUGUGAACUAUCGGAAUGUCUCUUCCUUCAACCUUAAAAACAACUAUUUCACCAGCUCUGAUUGGGUCUUCCCGGAAAUUUGUGAGGAACAGCAGAUCUCCUCUGUGCAACAGAGGAUUGAGCAUCA
B4: chr6:128323885:128323886:+_ENSMUSG00000001517_ENSMUST00000073316|mus_mus|motif|central (ssRNA)
RNA: GGGAGUUCUACAGUCCGACGAUCAGGGUCCUCCUCCAGGCCAGGGAAACUGAUGUCUAGAAGGAUCUUGCUGAGGCGGUCAUUCAUUGUGUCCAGGACAAGGCCUUCUGUGAGAGAACGGUUGGCUGAAAGGCUGGGAAUCUGCAACAGAGGAUUGAGCAUCA
B5: chr12:48459454:48459455:-_ENSG00000079387_ENST00000551330|hu_mus|motif|central (ssRNA)
RNA: GGGAGUUCUACAGUCCGACGAUCUGCUUUCUGCUCUUCAAUCCGGCGCAAUCUUUCCCGAGCUCGAGAGUCAUAAACGCGGGUUAAUUCUUUGAUCCAUAGCUCUGCCUGGAAGAACGUAGGGCUGGAAGCUGGAGUCUGAGACAACAGAGGAUUGAGCAUCA
B6: 55347689_55347809_2221_3pUTR_ENSMUSG00000021488_ENSMUST00000099490|mouse|control|control (ssRNA)
RNA: GGGAGUUCUACAGUCCGACGAUCACUCAGCAGUUUCAGGCUCCAUUGUCUUGGUAGAACCCAUUAAAUGGUCUGCAUGGGAAUUAGUAAUGAGGGAUUUCUGUUUCUCUUUUAUCCUGUUUGUGACAGGAUAUCUAGAAUACUCAACAGAGGAUUGAGCAUCA
B7: chr3:122152592:122152593:-_ENSG00000114030_ENST00000344337|hu_mus|motif|central (ssRNA)
RNA: GGGAGUUCUACAGUCCGACGAUCAUUUGUGAUGGCCCAAGCAGCUUCCUUCCUUGUCCGGAACUCUGCUGUUUGCAAUAUACGGAUAAGAGCUGGGAACAUGUUAGCAUCUAUCACAGUCUGGAUCUGUGCCCUAUUUCCAGCCAACAGAGGAUUGAGCAUCA
B8: chr17:60770872:60770873:+_ENSG00000011028_ENST00000303375|hu_hu|hu_hu_hu_mus_True|1_18 (ssRNA)
RNA: GGGAGUUCUACAGUCCGACGAUCUCUUUAAAAAAAAAAAAAAAAAGACAAACAAUAAUAGCACAUUUCGAGAAUCAAGAACUACAAUAGAGGGUCCGCUUUGAGUUUUUGUUCACAACAUUGUCCCCUGGGACACGACCAGGACAACAGAGGAUUGAGCAUCA
B9: chr17:60770872:60770873:+_ENSG00000011028_ENST00000303375|hu_hu|hu_hu_hu_mus_True|18_68 (ssRNA)
RNA: GGGAGUUCUACAGUCCGACGAUCUCUUUAAAAAAAAAAAAAAAAAGACAAACAAUAAUAGCACAUUAUUUAAAAAAAGAACUACAAUAGAGGGUCCGCUUUGAGUUUUUGUUCACAACAUUGUCCCCUGGGACACGGGGACUGCAACAGAGGAUUGAGCAUCA
B10: chr17:60770872:60770873:+_ENSG00000011028_ENST00000303375|hu_hu|hu_hu_hu_mus_True|1_68 (ssRNA)
RNA: GGGAGUUCUACAGUCCGACGAUCUCUUUAAAAAAAAAAAAAAAAAGACAAACAAUAAUAGCACAUUAUUUAAAAAAAGAACUACAAUAGAGGGUCCGCUUUGAGUUUUUGUUCACAUCGUCCUGCACUGGGACACGACCAGGACAACAGAGGAUUGAGCAUCA
B11: chr17:60770872:60770873:+_ENSG00000011028_ENST00000303375|hu_hu|hu_hu_hu_mus_True|58_68 (ssRNA)
RNA: B9 RNA with A77U, G78C, A86G, A117U, A119G, U121C, G122C, C124G, C126A
B12: chr17:60770872:60770873:+_ENSG00000011028_ENST00000303375|hu_hu|hu_hu_hu_mus_True|68_68 (ssRNA)
RNA: B9 RNA with A117U, A119G, U121C, G122C, C124G, C126A
B13: chr17:60770872:60770873:+_ENSG00000011028_ENST00000303375|hu_hu|hu_hu_hu_mus_True|1_38 (ssRNA)
RNA: GGGAGUUCUACAGUCCGACGAUCUCUUUAAAAAAAAAAAAAAAAAGACAAACAAUAAUAGCACAUUUCGAGAAUCAAGAACUACAAUAGAGGGUCCAUGUCUUCGAUUUGUUCACAUCGUCCUGCACUGGGACACGACCAGGACAACAGAGGAUUGAGCAUCA
B14: chr17:60770872:60770873:+_ENSG00000011028_ENST00000303375|hu_hu|hu_hu_hu_mus_True|28_68 (ssRNA)
RNA: GGGAGUUCUACAGUCCGACGAUCUCUUUAAAAAAAAAAAAAAAAAGACAAACAAUAAUAGCACAUUAUUUAAAAAAAGAACUACAAUAGAGGGUCCGCUUUGAGUUGUCCAUGUUCUCGUCCUGCACUGGGACACGGGGACUGCAACAGAGGAUUGAGCAUCA

For the assay, the target named is T1, UNK ZnF1-3. Nature of the assay: nsRBNS (natural sequence RNA bind-n-seq); RBNS binding buffer (assumed for nsRBNS): 25 mM Tris pH 7.5, 150 mM KCl, 3 mM MgCl2, 0.01% Triton X-100, 500 ug/ml BSA, 20 U/ml SUPERase-In, 4 C; UNK is unkempt and MSI1 is Musashi-1; names of the RNAs are library labels; protein concentration not given here; high values mean tight binding.
The molecule B1 showed a binding signal of 0.472 enrichment R.
For B2, the binding signal stood at 1.01 enrichment R.
B3 registered a binding signal of 0.803 enrichment R.
B4 registered a binding signal of 1.01 enrichment R.
B5 came in with a binding signal of 1.03 enrichment R.
With B6 the figure was 0.567 enrichment R; with B7, 0.808 enrichment R; with B8, 3.43 enrichment R.
For B9, the binding signal turned out to be 4.47 enrichment R.
Regarding B10, the binding signal is 3.57 enrichment R.
B11 returned a binding signal of 4.95 enrichment R.
Molecule B12 gave a binding signal of 4.87 enrichment R.
Next, B13: 2.39 enrichment R; B14: 4.92 enrichment R.
